Results filed as inconclusive are left out. The source made the active and inactive calls. Rule for the calls: active = hit-call score of the fitted dose curve at least 0.9, where 1 is the maximum; inconclusive = response in the unintended direction; inactive = score below 0.9.

The values below come from PubChem BioAssay AID2284334 (EPA ToxCast).

This assay concerns the target human Peroxisome Proliferator-activated Receptor alpha (PPARa), PPARA (gene 5465) (UniProt Q07869). Nature of the assay: ATG_hPPARa_EcoTox2: Attagene TRANS-FACTORIAL EcoTox-2 HepG2 Assay for human Peroxisome Proliferator-activated Receptor alpha (PPARa). The procedure: ATG_EcoTox2 is a cell-based, multiplexed assay created by modifying the existing Attagene TRANS-FACTORIAL system to include a panel of nuclear receptors from some or all the following species: human (Homo sapiens), african clawed frog (Xenopus laevis), rainbow trout (Oncorhynchus mykiss), japanese medaka (Oryzias latipes), and zebrafish (Danio rerio). The ECOTOX2-FACTORIAL format uses HepG2, a human liver cell line, with measurements taken at 24 hours after chemical dosing in a 24-well plate. ATG_hPPARa_EcoTox2 is one of 29 assay components calculated in the ATG_EcoTox2 assay. It is designed to make measurements of mRNA induction, a form of inducible reporter, as detected with fluorescence intensity signals by Reverse transcription polymerase chain reaction (RT-PCR) and Capillary electrophoresis technology.The assay endpoint ATG_hPPARa_EcoTox2 was analyzed in the positive analysis fitting direction relative to DMSO as the negative control and baseline of activity. Using a type of inducible reporter, measures of mRNA for gain-of-signal activity can be used to understand the reporter gene at the transcription factor-level as they relate to the gene PPARa. Furthermore, this assay endpoint can be referred to as a primary readout, because this assay has produced multiple assay endpoints where this one serves a reporter gene function. To generalize the intended target to other relatable targets, this assay endpoint is annotated to the nuclear receptor intended target family, where the subfamily is non-steroidal.
Human liver HepG2 cells are transiently transfected with multiple reporter transcription units (MRTUs) in 6-well plates using FuGene 6 reagent (Roche; 3 ml FuGene/1 mg DNA). The MRTU constructs are regulated by a cis-regulating element (promoter). Each RTU expresses a GAL4-UAS that regulates the transcription of a nearby target reporter gene sequence. A major difference between the CIS and TRANS system is that in CIS activities of endogenous TFs are measured, whereas the TRANS assay evaluates changes in activities of exogenous, chimeric NR-Gal4 proteins. […] At the end of 24 hour incubation, total RNA was isolated using TriZol reagent (Invitrogen). The isolated RNA is then reverse-transcribed using oligo(dT) primer and Mo-MLV reverse transcriptase (Invitrogen) with DNAse I (Ambion) treatment for 30 min. The one-tenth of the produced cDNA was amplified by PCR using Taq DNA polymerase (Invitrogen) and two reporter sequence-specific primers. The PCR products were fluorescently labeled by primer extension with 6-arboxyfluorescein (6-FAM) 5'-labeled reporter sequence-specific primer (2 min at 95 C, 20 s at 68 C and 10 min at 72 C) and these products were digested with 5U of HpaI (New England Biolabs) for 2h at 37 C. The fragments were purified using Qiaquick PCR columns (Qiagen), analyzed on an ABI 3130xL genetic analyzer (Applied Biosystems) with peak positions identified by using a set of X-rhodamine (ROX)-labeled MapMarker1000 molecular weight standards (BioVentures). The raw capillary electrophoresis data was processed using Attagraph software (Attagene).

Chain of human Peroxisome Proliferator-activated Receptor alpha (PPARa), PPARA (gene 5465) (Q07869 whole entry, looked up): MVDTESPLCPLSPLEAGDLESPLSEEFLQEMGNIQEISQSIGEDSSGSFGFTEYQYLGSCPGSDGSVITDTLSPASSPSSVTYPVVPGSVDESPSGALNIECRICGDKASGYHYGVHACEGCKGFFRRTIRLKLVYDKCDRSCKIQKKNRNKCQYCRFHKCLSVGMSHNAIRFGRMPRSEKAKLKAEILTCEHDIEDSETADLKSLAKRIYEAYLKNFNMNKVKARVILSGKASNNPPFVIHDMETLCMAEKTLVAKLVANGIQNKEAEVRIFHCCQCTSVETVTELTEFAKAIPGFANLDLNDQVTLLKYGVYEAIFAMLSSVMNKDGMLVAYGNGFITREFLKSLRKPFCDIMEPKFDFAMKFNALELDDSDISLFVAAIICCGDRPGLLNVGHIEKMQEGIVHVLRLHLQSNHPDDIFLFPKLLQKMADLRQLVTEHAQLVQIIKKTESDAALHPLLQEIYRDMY

For the compound `C[C@@H]1C[C@H]2[C@@H]3CCC4=CC(=O)C=C[C@]4(C)[C@@]3(F)[C@@H](O)C[C@]2(C)[C@@]1(O)C(=O)COP(=O)(O)O`, the compound was called inactive.

As to `C[C@]12C=CC(=O)C=C1CC[C@@H]1[C@@H]2C(=O)C[C@@]2(C)[C@H]1CC[C@]2(O)C(=O)CO`, the outcome was inactive.

For `CC(c1cc2ccccc2s1)N(O)C(N)=O` (stereo not given), the compound was classed as inactive.

As to `CC(C)(Oc1ccc(C2CC2(Cl)Cl)cc1)C(=O)O` (stereo not given), the AC50 (in general, the concentration giving half of the maximal activity seen) was 0.984 µM (active).

As for `CC(C)(Oc1ccc(Cl)cc1)C(=O)O`, the AC50 was 17.1 µM (active).
